Screening results (PubChem)
In the library only some 0.24% were active in any assay of this set; here they are far more common.
hcGAS inh: inhibitors of human cGAS; Q8N884; recombinant h-cGAS, ATP depletion, Kinase-Glo luminescence; inhibition, % at 12.5 µM; 290,000 tested, 0.081% active; AID 1259398;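 also: 0% = vehicle reaction and 100% = reaction without DNA for no activity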
Target sequence (Q8N884 whole entry, looked up): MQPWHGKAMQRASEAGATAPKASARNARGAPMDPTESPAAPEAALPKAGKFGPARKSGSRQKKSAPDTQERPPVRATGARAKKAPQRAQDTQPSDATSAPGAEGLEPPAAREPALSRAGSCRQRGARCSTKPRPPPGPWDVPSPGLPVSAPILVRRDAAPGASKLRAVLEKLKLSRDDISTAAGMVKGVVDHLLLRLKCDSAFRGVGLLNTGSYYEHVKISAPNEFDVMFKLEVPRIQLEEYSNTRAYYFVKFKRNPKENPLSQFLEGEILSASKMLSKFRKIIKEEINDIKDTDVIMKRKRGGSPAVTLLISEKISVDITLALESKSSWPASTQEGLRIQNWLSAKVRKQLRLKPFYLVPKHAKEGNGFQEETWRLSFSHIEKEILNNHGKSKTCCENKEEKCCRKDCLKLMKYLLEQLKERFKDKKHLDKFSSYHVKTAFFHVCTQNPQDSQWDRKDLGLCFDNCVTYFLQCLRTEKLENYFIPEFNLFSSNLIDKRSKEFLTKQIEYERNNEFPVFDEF
NPYLR7 agonist: activates Aedes aegypti NPYLR7 receptor. HEK293T NPYLR7/Galpha15, GCaMP6s calcium fluorescence. AID 1259423. 270,000 tested, 0.15% active. activation, % at 10 µM; in the data active = activation above about 40%;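 also: 0% = vehicle and 100% = reference agonist at the receptor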
mcGAS inh: blocks mouse cGAS activity. AID 1259399. recombinant cGAS, Kinase-Glo ATP depletion luminescence. inhibition, % at 12.5 µM. 160,000 tested, 0.15% active. Q8C6L5;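 also: 0% = negative control wells and 100% = reference inhibitor with no enzyme activity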
An asterisk follows results filed as active; . = not tested or not shown; + = active, no number; ! = repeats disagree. Rule as the data show it, unless noted: active = inhibition above about 40%; inactive = the rest.

SMILES | hcGAS inh | NPYLR7 agonist | mcGAS inh
O=c1[nH]c2n[nH]c(=S)n2c2c1CCCC2 | 50.9* | -2.3 | .
CCn1nc(C(C)C)cc1C(=O)NC(C)c1cnn(-c2ccccc2C)c1C (centres undefined) | -2.7 | -0.4 | .
COC(=O)c1ccc2c(c1)C1CC(C)(O2)N(c2cccc(Cl)c2)C(=O)N1 (centres undefined) | 0.6 | -2.7 | 0.6
CCCc1nn2c(N)c(C=C3C=CC(=O)C=C3)c(=O)nc2s1 | 13.1 | -3.5 | .
Fc1ccccc1C1NCCc2cc3c(cc21)OCCO3 (centres undefined) | -7.7 | 0.2 | .
C=CCN1C(=O)C(Cc2ccc(OC)cc2)S/C1=N/N=C\c1cccs1 (centres undefined) | 1.2 | 87.7* | -5.1
COC(=O)C(C)Sc1nc2sc3c(c2c(=O)n1C)CCC3 (centres undefined) | -0.1 | 51.1* | .
Cc1ccc(N=c2c([N+](=O)[O-])nn(-c3ccc(Cl)cc3)n2O)cc1Br | -8.3 | -2.3 | .
Oc1ccc(-c2nccnc2N[C@H]2CCN(Cc3ccccc3)C2)cc1 | -8.7 | -4.7 | -2.5
Cc1ccc(C(=O)NN2C(=O)C3C4C=CC(C5CC45)C3C2=O)cc1 (centres undefined) | -6.2 | 9.1 | -6.6
CC(C)OC(=O)C(C(=O)C(F)(F)F)c1cc(NS(=O)(=O)c2ccccc2)ccc1O (centres undefined) | -7.3 | 4.7 | .
COc1cccc(C2CN(C(=O)CC(C)(C)C)CC2C(=O)NCc2ccccn2)c1OC (centres undefined) | + | 5.1 | .
Cc1csc(N2C(=N)SCC2=O)n1 | 42.2* | 8.2 | 4.8
CCOC(=O)N1CCN(c2cc(Oc3ccc(F)c(F)c3)ncn2)CC1 | -5.4 | . | -9.7
CC(=O)Oc1ccc2c(c1OC(C)=O)C(=O)c1ccccc1C2=O | -0.8 | 5.1 | -0.1
OC1c2ccccc2-c2c3c(cc4c2C1NCC4)OCO3 (centres undefined) | 42.5* | 12.4 | 43.8*
CC1Oc2ccccc2OC1C(=O)Nc1cc(F)cc(N2CCCC2)c1 (centres undefined) | -6.1 | 4.4 | .
C=CC(=O)N1CCN(c2nc3ccccc3nc2C(=O)OCC)CC1 | -9.6 | 12.1 | -3.6
COc1ccc2[nH]c(=O)c(CN(C)Cc3cn(C)nc3C)cc2c1 | -1.2 | 22.5 | .
O=[N+]([O-])c1ccc2nc(C(F)(F)F)[nH]c2c1 | 41.4* | 11.7 | .
COc1ccccc1OCCCOc1ccc(Br)cc1Cl | 0.8 | 59.8* | .
CCN1CCN(Cc2c(O)ccc3c2O/C(=C\c2cc4cc(Br)ccc4o2)C3=O)CC1 | -7.3 | 79.0* | -2.9
CC(C)N=c1c([N+](=O)[O-])nn(-c2ccc(Cl)cc2)n1O | -3.0 | 95.3* | -8.9
CN(C)CCCN1c2ccccc2Sc2ccc(C(F)(F)F)cc21 | -2.7 | 8.7 | -5.5
COC(=O)c1ccccc1NC(=S)Nc1ccc(OC2CCN(C(=O)OC(C)(C)C)C2)cc1 (centres undefined) | -3.4 | -1.3 | -7.1
SMILES | hcGAS inh | NPYLR7 agonist | mcGAS inh
Cc1ccc(C(=O)Nc2ccc(S(=O)(=O)O)c3cc(S(=O)(=O)O)cc(S(=O)(=O)O)c23)cc1NC(=O)c1cccc(NC(=O)Nc2cccc(C(=O)Nc3cc(C(=O)Nc4ccc(S(=O)(=O)O)c5cc(S(=O)(=O)O)cc(S(=O)(=O)O)c45)ccc3C)c2)c1 | 79.6* | -0.6 | 80.3*
CC(=O)Oc1cccc2c1C(=O)c1c(OC(C)=O)cc(C(=O)O)cc1C2=O | 57.1* | -2.9 | 11.6
OC[C@H]1O[C@@H](n2cnc3c(NC4CCCC4)ncnc32)C(O)[C@H]1O (some centres undefined) | -0.6 | 20.4 | -2.9
NC(=O)C1CCN(C(=O)CCc2ccsc2)CC1 | -3.4 | -4.0 | .
COC(=O)c1ccccc1COn1c(=O)c(-c2ccccc2)[n+]([O-])c2ccccc21 | -4.4 | 21.2 | .
O=c1oc2cc(O)ccc2cc1-c1nnc(-c2ccccc2)o1 | 9.4 | 34.8 | -5.7
O=c1c(O)c(-c2cc(O)c(O)c(O)c2)oc2cc(O)cc(O)c12 | 71.2* | -3.0 | 82.1*
CS(=O)(=O)Nc1nc2n(n1)C(c1ccccc1)CC(c1ccc(Cl)cc1)=N2 (centres undefined) | -0.1 | 65.8* | .
CCOC(=O)c1cn[nH]c1S(=O)(=O)N1CCN(C(c2ccccc2)c2ccccc2)CC1 | -4.0 | 2.6 | -10.5
Cc1cc(C)c(-c2cc(C(=O)N3CCCC(C(=O)O)C3)no2)c(C)c1 (centres undefined) | -6.1 | 28.5 | .
COc1cc(C=C(C#N)S(=O)(=O)c2ccc(F)cc2)cc(OC)c1OC | -8.9 | 11.5 | .
COCCCN1CN(Cc2ccccn2)Cn2c1nc1ccccc12 | -5.1 | 0.1 | -5.1
COc1ccc(C(=O)C=Cc2cccc(O)c2)cc1F | 0.6 | -1.7 | 22.7
C(/C=C/CC=Nc1ccccc1)=Nc1ccccc1 | -4.6 | 66.1* | -7.4
CC(C(=O)Nc1c(F)cccc1F)N1CCN(c2nccs2)CC1 (centres undefined) | -13.0 | -0.7 | .
Cn1nc(-c2cccc(NC(=O)c3ccco3)c2)ccc1=O | -7.8 | -0.4 | -6.6
Cc1ccc(C)c(CN(Cc2ccc(F)cc2)Cc2nc(C(=O)NC3CC3)co2)c1 | -3.8 | 9.3 | -2.9
